# Measured values from publication doi:10.1101/2025.08.08.669391.
# Target: Splicing factor 3B subunit 1 (UniProt O75533)
# Assay: cross-link between two proteins; cross-linking mass spectrometry
# Sequence of UniProt O75533 (O75533 whole entry): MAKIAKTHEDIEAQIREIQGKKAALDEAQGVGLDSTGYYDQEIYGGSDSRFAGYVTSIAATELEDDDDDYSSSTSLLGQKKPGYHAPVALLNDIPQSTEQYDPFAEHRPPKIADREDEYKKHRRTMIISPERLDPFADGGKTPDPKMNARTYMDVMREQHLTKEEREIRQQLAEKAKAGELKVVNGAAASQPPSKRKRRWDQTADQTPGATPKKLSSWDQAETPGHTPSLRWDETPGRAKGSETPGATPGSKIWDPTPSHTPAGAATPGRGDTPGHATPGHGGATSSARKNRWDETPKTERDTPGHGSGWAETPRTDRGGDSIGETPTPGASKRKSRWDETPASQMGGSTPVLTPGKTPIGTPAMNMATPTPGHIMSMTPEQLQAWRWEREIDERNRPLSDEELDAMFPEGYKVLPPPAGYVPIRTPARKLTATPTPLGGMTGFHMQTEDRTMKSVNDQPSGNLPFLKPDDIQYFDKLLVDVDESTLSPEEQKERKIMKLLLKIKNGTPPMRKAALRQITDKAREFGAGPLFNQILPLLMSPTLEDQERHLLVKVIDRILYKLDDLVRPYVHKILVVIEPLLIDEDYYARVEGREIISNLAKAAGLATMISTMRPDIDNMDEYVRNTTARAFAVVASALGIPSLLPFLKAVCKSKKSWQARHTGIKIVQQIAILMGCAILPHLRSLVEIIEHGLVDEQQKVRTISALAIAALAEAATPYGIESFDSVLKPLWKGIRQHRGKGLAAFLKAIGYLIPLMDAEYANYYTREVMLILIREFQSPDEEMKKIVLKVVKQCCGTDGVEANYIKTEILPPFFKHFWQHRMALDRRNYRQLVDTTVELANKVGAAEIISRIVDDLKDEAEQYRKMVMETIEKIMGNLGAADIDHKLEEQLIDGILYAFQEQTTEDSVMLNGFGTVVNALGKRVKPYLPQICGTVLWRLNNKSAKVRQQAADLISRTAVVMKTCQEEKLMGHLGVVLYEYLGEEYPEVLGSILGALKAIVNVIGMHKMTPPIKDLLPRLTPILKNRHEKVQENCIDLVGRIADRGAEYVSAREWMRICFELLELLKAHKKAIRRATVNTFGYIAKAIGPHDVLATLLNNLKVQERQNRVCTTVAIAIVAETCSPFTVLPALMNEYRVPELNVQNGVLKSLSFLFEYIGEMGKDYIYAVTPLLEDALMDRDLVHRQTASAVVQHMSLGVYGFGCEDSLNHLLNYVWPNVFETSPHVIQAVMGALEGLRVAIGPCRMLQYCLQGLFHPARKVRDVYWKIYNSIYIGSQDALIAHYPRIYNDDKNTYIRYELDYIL
substance,measurement,value
"17S U2 SnRNP complex component HTATSF1, O43719",listed as a hit,yes
